Screening data (PubChem BioAssay)
CHX counter = counter-screen for Shiga toxin inhibitors: cycloheximide protein synthesis inhibition; cell reporter, cycloheximide protein synthesis inhibition counterscreen; max response, %; actives 12% (n = 300,000); in the data active = max response mostly above about 13%, no sharp cut-off; inactive = mostly below about 14%; also: read at 38.3 µM for the half of the compounds with a filed dose; 0% is about no effect
HCMV inh = inhibitors of human cytomegalovirus; actives 4.5% (n = 410,000); activity change, negative = inhibition, % at 57.5 µM; HFF cells, HCMV-luciferase reporter, 72 h; hits give low values; in the data active = activity change below about -60%; inconclusive = no clear call, values can overlap the other calls; inactive = above about -39%; also: % is scaled to controls: 0 for no effect and ±100 for the full control effect
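Luciferase read-out from HCMV-luciferase-infected HFFs (MOI 1 PFU/cell) 72 h post infection at 37C; compounds added after 16 h cell attachment; activity normalized between buffer-only basal and Salinomycin (10uM) inhibitor controls.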
Pf growth 48h = inhibits P. falciparum growth in the first generation, 48 h. AID 504832. actives 5.9% (n = 310,000). Potency, µM (top dose mostly 28.7 µM), for inactives: at the highest dose activity change, negative = inhibition, usual class: inhibitors. P. falciparum luciferase growth in erythrocytes, 48 h; also: potency is read from the fitted curve at half-maximal effect; % is scaled to controls: 0 for no effect and ±100 for the full control effect
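Read-out is firefly luciferase luminescence from an integrated reporter in P. falciparum, so falling signal marks reduced parasite growth. Infected erythrocytes were at 2% hematocrit and 0.1% parasitemia (final) in Albumax-supplemented RPMI 1640.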
HCV inhibitor = inhibitors of hepatitis C virus infection | Huh7.5.1 HCVcc-Cre infection, luciferase reporter, 44 h | Potency, µM (series often up to 41.8 µM), for inactives: at the top dose activity change, negative = inhibition, hits mostly inhibitors | actives 3.4% (n = 340,000) | AID 651820; also: potency is read from the fitted curve at half-maximal effect; % is scaled to controls: 0 for no effect and ±100 for the full control effect
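Infectious HCVcc-Cre (~0.5 moi) was added to cells just after compound, with cells seeded 4 h earlier at 1,000 per well. Luciferase activity after 44 h culture reported infection; substrate was incubated 15 min at room temperature before reading.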
Pf growth 96h = P. falciparum growth inhibition at 96 hour, primary screen for plastid delayed-death inhibitors | P. falciparum luciferase reporter growth, 96 h | Potency, µM (titrated, usually from 28.7 µM), for inactives: top-dose activity change, negative = inhibition, hits mostly inhibitors | actives 6.9% (n = 320,000); also: potency is read from the fitted curve at half-maximal effect; % is scaled to controls: 0 for no effect and ±100 for the full control effect
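Two-generation exposure (96 h) targets delayed-death phenotype. Reporter parasites carrying integrated firefly luciferase, in red cells at 2% hematocrit and 0.05% parasitemia final, kept at 37 C, 5% CO2; luminescence loss indicates inhibition.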
Shiga inhibitor = inhibitors of Shiga toxin in Vero cells. inhibition, % at 38.7 µM. actives 9.2% (n = 290,000). Vero cells, Shiga toxin protein synthesis inhibition reporter. AID 2315; in the data active = inhibition mostly above about 28%, no sharp cut-off; inactive = mostly below about 43%; also: 0% is about no effect
* marks the source's active call; other numbers are inactive results; ? = inconclusive; nt = no result shown. Only some compounds are listed: those with a hit (about 21% of all), similar ones and a draw of the others. Unless noted, calls follow the shape of the dose curve; as a rule, active = well fitted inhibition curve with a large enough effect; inconclusive = small, poorly fitted or top-dose-only effect, or another doubt; inactive = no such curve, though single readings can be large or run the other way.

SMILES | CHX counter | HCMV inh | Pf growth 48h | HCV inhibitor | Pf growth 96h | Shiga inhibitor
CC(=O)N1CCN(C(=O)COC(=O)c2oc3ccccc3c2C)CC1 | nt | 0 | 20% | -9% | -19% | nt
CC(C)C[C@H]1CNC(=S)N1C[C@H]1CCCN1C[C@H](Cc1ccc(O)cc1)N1C[C@H](Cc2ccc(O)cc2)N(CC2CCCCCC2)C1=S | nt | -83* | nt | nt | nt | nt
Clc1ccc(C[n+]2cc(-c3ccccc3)n3c2CCCCC3)c(Cl)c1 | -10 | -78* | 0.74µM* | -30% | 2.6µM* | -5
O=C1c2cccnc2C(Nc2ccc(Cl)cc2)N1Cc1cccs1 (stereo unspecified) | 2 | -65* | -16% | 3% | ? | 10
Cc1cc(C)n(C(=O)COc2ccccc2[N+](=O)[O-])n1 | 11 | -27 | ? | -7% | 21% | 15
COc1cc(NC(=S)NC(=O)c2ccco2)ccc1NC(=O)C(C)C | 14 | 73 | 33% | -22% | ? | 37
Cc1cc(C)c2oc(=O)cc(CN3CCN(Cc4ccccc4)CC3)c2c1 | 9 | 31 | 12µM* | -4% | ? | -7
CN(Cc1ccc(F)cc1)C(=O)CNC(=O)c1cccs1 | nt | -15 | -6% | 5% | 23% | nt
NC[C@H]1O[C@@H](n2ccc(N)nc2=O)[C@H](O)[C@@H]1O | nt | -87* | nt | nt | nt | nt
O=C(NCCCn1ccnc1)c1cn(-c2ccccc2)nc1-c1ccc(F)cc1 | -5 | 64 | ? | -5% | 7% | -7
O=S(=O)(c1ccccc1F)N1CCN(c2nc(-c3cccnc3)nc3ccccc23)CC1 | nt | -22 | 12µM* | ? | ? | nt
COc1ccc(CCNC(=O)C2CC(=O)N(C3CCCCC3)C2)cc1OC (stereo unspecified) | 8 | 43 | 4% | 20% | ? | -12
O=C(Nc1ccc(F)cc1)c1oc2ccccc2c1NC(=O)C1CC1 | -1 | -60* | ? | -6% | 7% | -6
S=C(NC1CCCCC1)N1CCN(C2CCCCC2)CC1 | 14 | 19 | -21% | -15% | 0% | 13
O=c1c2ccc(Cl)cc2nc(-c2cccc(C(F)(F)F)c2)n1O | 8 | -103* | ? | ? | 10µM* | -3
COc1ccc(C(=O)OC(C)C(=O)NC(C)CCc2ccccc2)cc1[N+](=O)[O-] (stereo unspecified) | -3 | -1 | 2% | -5% | 8% | -3
N#CC1CC(c2ccccc2)Nc2cc(Cl)ccc2N1 (stereo unspecified) | 37* | 14 | 136% | -24% | ? | 69*
CC(C(=O)O)c1ccc2c(c1)CC(=O)c1ccccc1S2 (stereo unspecified) | nt | 3 | nt | nt | nt | nt
O=C(O)CSc1c2c(nc3cc(C(=O)Nc4ccc(F)c(Cl)c4)ccc13)CCCC2 | 17 | 10 | 6% | -19% | 1µM* | 1
O=C(Nc1ccc(F)c(Cl)c1)c1ccc2c(=O)n3c(nc2c1)CCCCC3 | 52* | -91* | 205% | 10µM* | 50% | 54*
COc1cc(S(=O)(=O)NC2CCCCC2C)ccc1F (stereo unspecified) | -3 | -23 | 4% | 7% | 21% | 16
CSCCC(NC(=O)c1ccc(Cl)cc1Cl)C(=O)NCc1ccncc1 (stereo unspecified) | nt | -7 | -19% | -14% | 16% | nt
COc1ccc2c(c1)[nH]c1c(=O)n(/N=C/c3ccc(OC)c(CN4CCCC4)c3)cnc12 | -2 | -20 | 4.1µM* | ? | ? | 15
COc1cc(CNc2ccc(N3CCOCC3)cc2)cc(Br)c1OC | -2 | 9 | -3% | 0% | 14% | 1
Cc1ccc(C(O)c2ncc(-c3ccc4ccccc4c3)[nH]2)c(C)c1 (stereo unspecified) | nt | 7 | nt | nt | nt | nt
SMILES | CHX counter | HCMV inh | Pf growth 48h | HCV inhibitor | Pf growth 96h | Shiga inhibitor
CCOC(=O)c1sc2nc(C)nc(SC(C)C(=O)N(C)c3ccccc3)c2c1C (stereo unspecified) | nt | -64* | 12µM* | ? | 9.3µM* | nt
O=C(N1CCN(c2ccccn2)CC1)C(Cl)(Cl)Cl | 28* | -6 | 9.3µM* | 33% | 2% | 34*
CN(C)c1ccc(/C=C2/C[N+](C)(C)C/C(=C/c3ccc(N(C)C)cc3)C2=O)cc1 | nt | ? | nt | -21% | nt | nt
O=C(COc1coc(CN2CCc3ccccc3C2)cc1=O)Nc1cccc(Cl)c1 | nt | -20 | 2% | ? | ? | nt
CCn1c(C)nnc1SCC(=O)Nc1ccc2c(c1)OCCO2 | 13* | 38 | 52% | 8% | 8% | 26
CCc1nnc(NC(=O)c2ccc(NC(=O)C(C)C)cc2)s1 | 41* | 87 | 40% | -19% | 26% | 99*
COc1ccc(/C=C/C(=O)NCCc2c[nH]c3ccccc23)cc1OC | -1 | 0 | 8.3µM* | -28% | 15µM* | -1
O=C(Cn1cccc1C(=O)c1ccccc1)NCCCc1ccccc1 | -5 | -33 | 10% | -11% | ? | -5
CC(C)CN1CCC(=O)N([C@H](CO)c2ccccc2)CC1 | 1 | -1 | 24% | 1% | 30% | -3
Cc1ccc(S(=O)(=O)N2CCCCC2CCNC(=O)C(=O)Nc2ccccc2F)cc1 (stereo unspecified) | nt | ? | ? | -16% | -23% | nt
O=c1c2ccccc2nnn1Cc1ccc2ccccc2c1 | 25* | 89 | 7% | 6% | 39% | 38
CCN(CC)CCCNC(=O)c1cc(-c2ccccc2)c(N2CCCCC2)s1 | -2 | -18 | -25% | 6.3µM* | ? | -6
CC(C)NC(=O)N(C)C[C@@H]1Oc2ccc(NC(=O)CCN3CCOCC3)cc2CC(=O)N([C@@H](C)CO)C[C@@H]1C | nt | -1 | nt | 9% | nt | nt
O=C1c2cccc3cccc(c23)C(=O)N1c1nncs1 | -2 | -28 | nt | 9% | -1% | -19
CCCNC(=O)N1CCCN(S(=O)(=O)c2ccc3c(ccn3CC)c2)CC1 | nt | -6 | nt | nt | nt | nt
CCOC(=O)[C@H]1[C@H]2COc3ccccc3[C@@H]2N2C(=O)c3ccc(C)cc3NC(=O)[C@@]12C | nt | -19 | ? | -12% | ? | nt
CC1CCCN(S(=O)(=O)c2ccc3c(c2)OCCO3)C1 (stereo unspecified) | nt | 3 | nt | nt | nt | nt
COc1ccc2cc(C(=O)NCc3ccccc3)c(=Nc3ccc(C(=O)O)cc3)oc2c1 | 13 | ? | ? | ? | 0.41µM* | 23
CCc1ccc(N2CCn3c2nc2c3c(=O)n(CCc3ccccc3)c(=O)n2C)cc1 | nt | -25 | nt | nt | nt | nt
COc1ccc(C(=O)NNS(=O)(=O)c2ccccc2)cc1 | 17* | -19 | 15% | 19% | ? | 55
COc1ccc(N(CC(=O)Nc2ccc3c(c2)OCCO3)S(=O)(=O)c2c(C)nn(C)c2C)cc1 | 0 | 3 | nt | 4% | -13% | 11
Cc1ccc(S(=O)(=O)N2CCN(C(=O)c3sccc3-c3ccccc3)CC2)cc1 | 1 | -2 | -19% | 0% | -29% | -11
Cc1ccc(/C=C/c2onc(C)c2S(=O)(=O)N2CCC(C(=O)NCc3ccc(Cl)cc3)CC2)cc1 | nt | 5 | nt | nt | nt | nt
CC(=O)Nc1ccccc1C(=O)OCc1ccccc1F | 29* | -13 | 56% | ? | ? | 61
COc1ccc(CC(=O)Nc2cc(S(=O)(=O)N3CCCCC3)ccc2C)cc1OC | -5 | -69* | ? | 10µM* | -20% | -5
C=CCNC(=O)C(C)Sc1ccc(Cl)cc1 (stereo unspecified) | -2 | -10 | -1% | -5% | ? | -4
Cc1cc(C)cc(NC(=O)CCc2nc3ccccc3[nH]2)c1 | -1 | 1 | 5% | -5% | 3.3µM* | -12
CCc1ccc(C(=O)c2cn(CC(=O)Nc3cc(OC)ccc3OC)c3ccc(C)cc3c2=O)cc1 | nt | 3 | nt | nt | nt | nt
